Shown is part of a subset that was picked to be rich in hits.
Dicer inh: blocks human Dicer maturation of pre-miR-21; cat-ELCCA pre-miR-21 Dicer processing, chemiluminescence; active compounds read high; z-score at 25 µM; AID 1347074; Q9UPY3; actives 6% (n = 47,000); in the data active means z-score above about 3, passing the limit was not always enough;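 further: higher signal means more uncleaved substrate so more Dicer inhibition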
Hits are given with their value; n = inactive.

SMILES	Dicer inh
CCOC(=O)c1c[nH]c2c(-c3ccccc3)c(C(F)(F)F)sc2c1=O	n
CCOC(=O)C1CCCN(S(=O)(=O)c2ccc(C(=O)OC)n2C)C1 (stereo not given)	n
CN(/N=C/c1ncc([N+](=O)[O-])n1C)c1cnn(-c2ccccc2)c(=O)c1Cl	n
COc1ccc(C2=Nc3cccc4cccc(c34)N2)cc1	n
Cc1cccc(NC(c2ccc(F)cc2)c2ccc3ccc(C)nc3c2O)n1 (stereo not given)	n
CCOC(=O)c1sc(Sc2ccc(C(F)(F)F)cc2[N+](=O)[O-])nc1C	n
CCCCNc1nc2c(c(=O)n(C)c(=O)n2C)n1CC(O)COc1ccccc1 (stereo not given)	n
CCOC(=O)c1ncoc1-c1ccc(Cl)cc1	n
COc1ccccc1N1C(=O)C2CC(C)=CC(C)C2C1=O (stereo not given)	n
O=c1nc(SCc2c(Cl)cccc2Cl)nc(-c2ccc(Cl)cc2)[nH]1	5.9
C=CCOc1ccc(C2c3c(oc4ccccc4c3=O)C(=O)N2c2ccc(C)cn2)cc1OCC (stereo not given)	n
CCOC(=O)c1c(N/N=C/c2ccc(F)c(F)c2)n[nH]c1C	n
CCOc1cc(CO)ccc1OCc1ccc(C(=O)O)cc1	n
C/C(=N\NC(N)=S)c1ccc(CC(C)C)cc1	n
CC1CC(C)(C)N(C(=O)NC2CCCCC2)c2ccccc21 (stereo not given)	n
NN(CCO)C(=S)Nc1ccc(OC(F)(F)F)cc1	n
COC(=O)c1c(C)nn(C(C)=O)c1COc1ccccc1	n
O=C(NCc1cccs1)c1cc2n(n1)C(C(F)(F)F)CC(c1ccc(Cl)cc1)N2 (stereo not given)	n
CCOC(=O)N/N=C(\C)c1ccc(OC)cc1	n
O=S(=O)(Nc1ncccn1)c1ccc(F)cc1	n
CSc1ccccc1NC(=O)Cn1cnc([N+](=O)[O-])n1	n
COc1ccc(C2Oc3ccccc3C3CC(c4ccccc4O)=NN32)cc1OC (stereo not given)	4.75
N#CCCN(Cc1cccs1)C(=O)CSCC(=O)O	n
COc1ccc(Cl)cc1S(=O)(=O)NCc1ccccn1	n
O=C(Nc1cccc2cccnc12)C(Cl)(Cl)Cl	n
SMILES	Dicer inh
O=C(C1COc2ccccc2O1)N1CCCC1 (stereo not given)	n
Cc1csc(Nc2cccc3ccccc23)n1	3.3
CC(=O)Cn1cc(Cl)c(=O)c(Cl)c1	n
CCOC(=O)NC(=S)NC(=O)C(C)(C)C	n
Fc1ccc(NCc2ccncc2)cc1	3.5
COC(=O)c1nc2nc(C)cc(C)n2n1	n
Cc1ccc(-c2cnc(NCc3ccc(Cl)cc3)n2C)cc1	3.2
O=C(Nc1cccc(S(=O)(=O)N2CCOCC2)c1)c1cc2sc3ccccc3c2s1	n
CCOC(=O)c1c(C)oc2c(Br)cc(NS(=O)(=O)c3ccc(OCC)cc3)cc12	n
CCc1ccc2[nH]c(C(=O)Nc3ccc(Br)c(C)n3)cc2c1	44
CN(C(=O)c1ccc2c(c1)CCO2)C(C)(C)C	n
CCOC(=O)c1cnc(NNS(=O)(=O)c2ccc(C(F)(F)F)cc2)nc1C(F)(F)F	n
Cc1cc2nccc(-c3ccc(Cl)cc3)n2n1	n
O=[N+]([O-])c1cc(Cl)ccc1S(=O)(=O)c1ccc(Cl)cc1	n
CCOC(=O)Cn1cc(C#N)c(=O)[nH]c1=O	n
CSc1ccccc1NC(=O)C1CC(c2cccc(Br)c2)=NO1 (stereo not given)	n
c1ccc(CCc2nc3ccccc3[nH]2)cc1	3.2
CCC(CC)c1nc2cc(OC)c(OC)cc2c(=O)o1	n
O=C1NC2=C(C(=O)c3ccccc32)C(c2ccc([N+](=O)[O-])cc2)S1 (stereo not given)	n
Nc1sc(-c2ccccc2)cc1-c1n[nH]c(=S)n1-c1ccc(F)cc1	n
O=C1CC(Sc2ncn[nH]2)C(=O)N1c1ccc(-c2ccccc2)cc1 (stereo not given)	n
Cc1cc(OC(=O)c2ccco2)nc(SCc2c(Cl)cccc2Cl)n1	n
COC(=O)c1ccc(COCOCc2ccc(C(=O)OC)o2)o1	n
C(=C\CSC1=NCCN1)/CSC1=NCCN1	n
COC(=O)c1ccccc1NC(=S)OC	n
SMILES	Dicer inh
O=C(O)CCCNc1nc(Cl)nc(N2CCCCC2)n1	5.65
O=S(=O)(NC1CCN(Cc2ccccc2)CC1)c1cccs1	n
COc1ccc2[nH]c(=O)c(-c3noc(-c4ccccc4C)n3)cc2c1	n
CSc1sc(C(=O)NNC(=O)c2ccccc2Cl)cc1S(=O)(=O)C(C)C	n
Cc1ccc(NS(=O)(=O)c2ccc(Br)cc2C)c(C)c1	n
CSc1nc2c(c(=O)n1C)C1(CCCC1)Cc1ccccc1-2	4.2
O=C(O)CCSC(CC(=O)c1ccccc1)c1ccc(Cl)cc1 (stereo not given)	n
CCCCSC1=C(C#N)C(=O)NCS1	5.7
Cc1nn(C)c(N/N=C/c2c(Cl)cccc2Cl)c1[N+](=O)[O-]	n
COc1ccc(NC(=O)Nc2nnc(C3CC3)s2)cc1OC1CCCC1	6.45
CCc1nc2ccccc2nc1N1CCN(C(=O)Nc2ccccc2)CC1	n
COc1ccc(-c2csc(Nc3cccnc3)n2)cc1	n
